# This is a sample that favours compounds with a hit; in the whole collection about 11% have one here.
# PNC inhibitor = inhibitors of perinucleolar compartment assembly; 3.1% of 140,000 active; activity change (PNC), negative = inhibition, % at 10 µM; PC3M PTB-GFP, PNC prevalence imaging, 16 h; hits give low values;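 active = readout at or below -70, meaning at least 70% loss of cells showing the perinucleolar compartment, a nuclear body marking cancer cells; inconclusive = readout between -30 and a set limit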;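 note: plate controls were DMSO wells for no effect and camptothecin positive control wells for full effect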
#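 Read-out is percentage of cells bearing a perinucleolar compartment, from automated 20x imaging of fixed, Hoechst-stained PC3M PTB-GFP cells. Cells were seeded 4 h, then exposed 16 h to compound (23 nl of library stock) in duplicate plates.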
# ALDH1A1 inh = blocks purified human ALDH1A1 activity; Potency, µM (series often up to 75.3 µM), without a hit: at the top dose activity, negative = inhibition, usual class: inhibitors; Purified ALDH1A1, NADH fluorescence, propionaldehyde substrate; 7.3% of 220,000 active;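 note: potency is the fitted concentration of half-maximal effect; plate controls were no enzyme wells and a reference inhibitor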
# HPGD inh = HPGD (human) dehydrogenase inhibition. Potency, µM, for inactives: at the top dose activity change, negative = inhibition, hits mostly inhibitors. purified HPGD, NADH fluorescence kinetic, PGE2 substrate. P15428. 4.3% of 150,000 active; note: potency is the fitted concentration of half-maximal effect
# Target sequence (P15428 whole entry, looked up): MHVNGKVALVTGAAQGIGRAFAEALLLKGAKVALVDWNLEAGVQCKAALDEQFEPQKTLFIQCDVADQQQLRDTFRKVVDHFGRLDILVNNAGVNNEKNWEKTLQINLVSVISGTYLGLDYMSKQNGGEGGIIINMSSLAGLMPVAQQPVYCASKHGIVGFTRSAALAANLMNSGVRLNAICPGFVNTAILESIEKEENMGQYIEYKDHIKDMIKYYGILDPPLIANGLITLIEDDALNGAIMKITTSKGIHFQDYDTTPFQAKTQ
#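 20 nM HPGD preincubated 15 min at room temperature with compound in 50 mM Tris-HCl pH 8, 0.01% Tween 20. Started with 1 mM NAD+ and 30 uM prostaglandin E2; NADH fluorescence (360/450 nm) read 5 times over 30-s intervals, last minus first.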
# The depositor's hits bear a star; ? = inconclusive; nt = no result shown; [ ] = another dose, or the depositor's remark. Unless noted, calls come from the whole dose curve; as a rule, active = well fitted inhibition curve with a large enough effect (not every such curve was filed as active); inconclusive = small, poorly fitted or top-dose-only effect, or another doubt; inactive = no such curve, though single readings can be large or run the other way. Unless noted, % is set by controls: 0 for no effect and ±100 for the full control effect.
SMILES,PNC inhibitor,ALDH1A1 inh,HPGD inh
CC1(C)Cc2ccccc2-c2c1c(=O)n(Cc1ccccc1)c1nnnn21,-100*,?,-13%
O=C(O)c1c(-c2c3ccc(=O)cc-3oc3cc(O)ccc23)cc2ccccc2c1-c1ccccc1,nt,10%[13.5 µM],-6%
CN1C(=O)C(O)(CC(=O)c2ccccc2O)c2cc(Br)ccc21 (stereo not given),-13,-4%,-7%
CCCc1[nH]nc2c1C(c1ccc(OC)cc1OC)C(C#N)=C(N)O2 (stereo not given),17,?,-6%
COCCN1Cc2cccc(C(=O)Nc3c(C)cc(C)cc3C)c2C1=O,?,-1%,-6%
Cc1ccc(NC(=O)Cn2cccc2)c(Br)c1,?,-4%,14µM*
Cc1ccc([S+](=O)([O-])N(c2ccccc2)[S+](=O)([O-])C(F)(F)F)cc1,nt,6%,-4%
COc1cc2ccc([C@H](C)NCC#N)cc2cc1OC,nt,-4%[13.5 µM],-9%
S=c1[nH]nc(Cc2ccc(Br)cc2)n1/N=C/c1ccc(Cl)cc1,nt,28µM*,nt
O=C(CCNC(=O)c1ccccc1Cl)Nc1cccc(C(F)(F)F)c1,-3,2%,-1%
CC1CN(S(=O)(=O)c2cccc(C(=O)OCC(=O)Nc3ccc4c(c3)OCO4)c2)CC(C)O1 (stereo not given),-2,11µM*,-6%
O=C(Cc1ccccc1)Nc1cccc(N2C(=O)C=CC2=O)c1,?,0.71µM*,3.5µM*
NS(=O)(=O)c1ccc(CCN2C(=O)/C(=C\c3ccc(Cl)cc3)SC2=S)cc1,-84*,?,-2%
COc1ccccc1CN(Cc1nc2ccccc2c(=O)[nH]1)S(=O)(=O)c1ccc2ccccc2c1,21,?,-15%
C=C1CSc2nc(=O)c3c4c(sc3n21)CCCC4,26,-15%,14µM*
CCN(CC)c1ccc(S(=O)(=O)Nc2cc(Cl)ccc2Cl)cc1NC(=S)NC(=O)C1CCCC1,-19,22µM*,-30%
Cc1cccc(C(=O)NNC(=O)CN2C(=O)c3ccccc3C2=O)c1,-21,-2%,-1%
CCSCc1nnc(SCC(=O)Nc2nc(C)cs2)n1C,nt,-6%,nt
CCOc1ccc(NCC(=O)Nc2ccc(C)cc2C)cc1,20,1.8µM*,-3%
O=C(c1ccccc1)c1ccc(N2CCCC2)cc1,24,?,14µM*
Cc1ccc(NC(=O)COC(=O)Cn2cnc3ccccc32)cc1S(=O)(=O)N(C)C,44,14µM*,-2%
CC/C(=N\NC(=O)c1ccc(N(C)C)cc1)c1ccccc1,32,28µM*,-19%
CCCS(=O)c1nc(C)cc(C)c1S(C)(=O)=O (stereo not given),nt,-4%,nt
CCCc1c(C(=O)NNc2ccc(C)cc2)cnn1-c1ccccc1,nt,14µM*,nt
c1ccc(CNc2ccnc(-c3ccoc3)n2)cc1,nt,0%,-18%
SMILES,PNC inhibitor,ALDH1A1 inh,HPGD inh
O=C(COc1ccccc1)N1CCN(c2ncnc3c2cnn3-c2ccccc2)CC1,-97*,7.1µM*,-12%
CC(C)=CCC/C(C)=C/CO/N=C1/C[C@@H](O)[C@@H](O)[C@@H]2[C@@H]3C(=O)N(C[C@@H]4CCCO4)C(=O)[C@H]3CC[C@H]12,nt,-4%[13.5 µM],nt
N#Cc1nc(COc2ccccc2F)oc1NCCc1ccccc1,?,-10%,13µM*
O=C(N/N=C/c1c(F)c(F)c(F)c(F)c1F)c1ccc(Cn2cc(Br)cn2)o1,-18,-1%,-2%
CN(CC(=O)NCCc1ccccc1)S(=O)(=O)c1ccccc1,nt,21%,nt
COc1ccc(C(=O)N2CCC3(CC2)CCN(c2ccncc2)CC3)cc1,nt,8%,-4%
CCC(NC(=O)CCl)c1ccc(C)cc1 (stereo not given),nt,8.9µM*,nt
NC(=O)[C@@H]1CCCN1Cc1ccc2c(c1)OCO2,nt,6%[13.5 µM],-4%
CCC(C)NC(=O)c1cc(Sc2nnc(C)s2)nc2ccccc12 (stereo not given),-11,4%,?
COc1ccc(C)cc1-n1nnnc1SCc1csc(C)n1,-11,?,-12%
CC(C)CCn1nnnc1CN1CCN(c2ccc(F)cc2)CC1,nt,2%,nt
S=C(NCCc1c[nH]c2ccccc12)NC1CC1,nt,3%,nt
O=S(=O)(c1ccc(NC(=S)NCCc2ccccc2)cc1)N1CCOCC1,17,-13%,-5%
CN1C(=O)C(O)(CC(=O)/C=C/c2ccco2)c2ccccc21 (stereo not given),nt,-7%,nt
Cc1cc2cc(CN(CCCO)S(=O)(=O)c3cccc4nsnc34)c(=O)[nH]c2cc1C,28,-1%,-12%
CC(C)c1ccc(N(C(=O)c2cc3ccccc3oc2=O)C2C=CS(=O)(=O)C2)cc1 (stereo not given),2,25µM*,-18%
COc1ccc(-c2cc(C(=O)NNC3=NCCC3)c3c(C)nn(-c4ccccc4)c3n2)cc1,nt,6%,nt
COc1ccccc1NC(=O)CCC(=O)Nc1ccccc1OC,2,-7%,-5%
CN1CC(=O)N(CC(=O)Nc2ccc3c(c2)CCC3)C1=O,nt,11%,nt
Cc1nn(-c2ccccc2)c(Cl)c1/C=N/Nc1ccc(Cl)c(C(=O)O)c1,2,-9%,?
COc1ccccc1NC(=S)NCc1ccco1,-10,-11%,-29%
Cc1nnc(N/N=C/c2ccc(O)c([N+](=O)[O-])c2)[nH]c1=O,?,-8%,-10%
COc1ccc(/C=N/N=C2/CC(C)(C)Cc3n[nH]c(=O)cc32)cc1,nt,28µM*,nt
CCOC(=O)C1CSC(Cc2ccc(OCc3ccc([N+](=O)[O-])cc3)cc2)N1 (stereo not given),nt,5%,-23%
Cc1cc(NC(=O)c2ccccc2)n(-c2ccccc2)n1,nt,2%,nt
SMILES,PNC inhibitor,ALDH1A1 inh,HPGD inh
Cc1oc(-c2ccccc2Cl)nc1CSc1nc2c(c(=O)[nH]1)CCC2,19,-8%,2.8µM*
CCOC(=O)c1c(NC(=O)CSc2nnc(-c3cccnc3)o2)sc(C(C)=O)c1C,9,-2%,?
Cc1ccc(C(=O)O)cc1,nt,?,-12%
COCCNC(=O)c1ccc(-n2c(SCc3ccncc3)nc3ccccc3c2=O)cc1,nt,1%,nt
O=[N+]([O-])c1ccccc1-c1ccc(/C=N/n2cnnc2)o1,47,-10%,16µM*
COCC(=O)Nc1sc2c(c1C(=O)OC)CCC(C)C2 (stereo not given),-8,?,-10%
CCCn1c(SCC(=O)N2CCCC(C)C2)nnc1-c1cccnc1 (stereo not given),nt,-11%,nt

# Source: PubChem (National Center for Advancing Translational Sciences (NCATS))
